Assay outcomes (PubChem)
Pol iota inh – qHTS for Inhibitors of Polymerase Iota; Pol iota fluorescent replication assay, 10 min; Potency, µM (series often up to 115 µM), usual class: inhibitors; 390,000 compounds, 1% hits
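Fluorescent replication assay read twice, at 0 min and 10 min after adding 50 nM (final) substrate. Enzyme (10 nM) and compounds were first incubated 15 min at room temperature; enzyme-free buffer wells were negative controls.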
Pol kappa inh-1 – qHTS for Inhibitors of Polymerase Kappa; DNA polymerase kappa (Homo sapiens), Q9UBT6; purified Pol kappa, fluorescent DNA synthesis assay, 10 min; Potency, µM (highest dose often 107 µM), hits mostly inhibitors; 400,000 compounds, 0.53% hits; AID 588579, 2011
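Inhibition of 10 nM Pol kappa is measured by a fluorescent read-out at 0 and 10 min following addition of 50 nM substrate (final), with a 15-min room-temperature compound preincubation.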
GLS inh – qHTS for Inhibitors of Glutaminase (GLS). Glutaminase kidney isoform, mitochondrial (Homo sapiens), O94925. GLS enzymatic activity, qHTS titration. Potency, µM (top dose mostly 45.5 µM), most hits filed as inhibitors. 410,000 compounds, 0.21% hits. AID 624170, 2012
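Glutamate formation by hKGA was monitored fluorometrically using coupled glutamate oxidase, HRP and Amplex Red. Substrate was added as 1 mM L-glutamine solution; incubation was 30 min at RT after an initial read.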
Pol eta inh-1 – qHTS for Inhibitors of Polymerase Eta; recombinant Pol eta, fluorescent DNA replication assay; Potency, µM (series often up to 114 µM), usual class: inhibitors; 390,000 compounds, 1.2% hits; AID 588591, 2011
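Pol eta (10 nM) was preincubated with compounds for 15 min at room temperature, after which fluorescent replication substrate (50 nM final) was added to start the reaction. Fluorescence was read kinetically at 0 and 10 min.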
Pol beta inh – qHTS Assay for Inhibitors of DNA Polymerase Beta. 340,000 compounds, 1.3% hits. AID 485314, 2010. Potency, µM (highest dose often 114 µM), most hits filed as inhibitors. Pol beta primer extension/strand displacement, fluorescence kinetic. P06746
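Homogeneous kinetic assay of primer extension and strand displacement by 10 nM Pol beta, preincubated 15 min at room temperature with compound before 50 nM substrate (final) was added. Read at 0 and 10 min; four-parameter Hill fit.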
APEX1 inh – qHTS Assay for Inhibitors of the Human Apurinic/apyrimidinic Endonuclease 1 (APE1); 350,000 compounds, 0.35% hits; DNA repair nuclease/redox regulator APEX1 (Homo sapiens), P27695; Potency, µM (series often up to 65.8 µM), hits mostly inhibitors; AID 2517, 2012; recombinant APE1, TAMRA/BHQ-2 abasic DNA cleavage fluorescence; note: nearly all actives have a fitted effect of over 55% in size
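Measures dequenching upon AP-site incision of a 5'-TAMRA/3'-BHQ-2 THF-containing duplex, 50 nM; human APE1 0.75 nM after 15 min room-temperature exposure to compound; kinetic three-point read at one-minute spacing.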
Pol kappa inh-2 – qHTS for Inhibitors of Polymerase Kappa: Confirmatory Assay for Cherry-picked Compounds; purified Pol-kappa, fluorescent strand-displacement substrate; shares compounds with Pol eta inh-1; 920 compounds, 76% hits; Potency, µM, hits mostly inhibitors
Pol eta inh-2 – qHTS for Inhibitors of Polymerase Eta: Confirmatory Assay for Cherry-picked Compounds; shares compounds with Pol eta inh-1; Pol eta primer extension, TAMRA/BHQ fluorescence, 10 min; Potency, µM, hits mostly inhibitors; 2,600 compounds, 64% hits; AID 720502, 2013
GLS hit conf – qHTS for Inhibitors of Glutaminase (GLS): Hit Confirmation; shares compounds with GLS inh; biochemical glutaminase enzyme inhibition assay; Potency, µM (titrated, usually from 46.1 µM), usual class: inhibitors; 35 tested, under 10 active; calls by dose curve
GLS HRP counter – qHTS for Inhibitors of Glutaminase (GLS): Hit Confirmation in HRP Counterscreen; 35 tested, under 10 active; AID 624262, 2012; activity change, negative = inhibition, % at 46.1 µM; HRP/glutamate oxidase coupled Amplex Red fluorescence counterscreen; shares compounds with GLS inh
HEK293 tox – qHTS for Inhibitors of Glutaminase (GLS): Hit Confirmation using Cytotoxicity; shares compounds with GLS inh; HEK-293 viability, CellTiter-Glo luminescence, 24 h; activity change, negative = cytotoxicity, % at 46.1 µM; 35 tested, under 10 active; AID 624264, 2012
Hits are given with their value; . = inactive; ? = inconclusive; / = no result shown. Rows were chosen to be rich in hits. Some 2.4% of all compounds tested hit in one or more screens of this group. Unless noted, calls come from the whole dose curve; as a rule, active = well fitted curve in the direction sought with a large enough effect; inconclusive = small, poorly fitted or top-dose-only effect, or another doubt; inactive = no such curve, though single readings can be large; an effect the other way counts as inactive or inconclusive.

SMILES	Pol iota inh	Pol kappa inh-1	GLS inh	Pol eta inh-1	Pol beta inh	APEX1 inh	GLS hit conf	GLS HRP counter	HEK293 tox	others
COc1ccccc1NS(=O)(=O)c1cc(NC(=O)c2cc[n+]([O-])cc2)ccc1N1CCCC1	.	.	11.2µM	.	.	?	.	.	.
O=C(O)/C=C/c1ccc(S(=O)(=O)Nc2ccc3[nH]c(=O)[nH]c3c2)cc1	?	.	?	25.1µM	.	.	.	.	.	Pol eta inh-2=?
NNC(=O)c1cc2ccccc2cc1NS(=O)(=O)c1ccccc1	.	.	?	.	.	.	.	.	.
O=C(NCCc1ccccc1)c1nc(-c2ccc(Cl)cc2)n2c1CCCCC2	.	.	.	.	.	/	/	/	/
CC(=O)OCC1=C(C(=O)O)N2C(=O)C(NC(=O)CC(C)c3ccccc3)C2SC1 (stereo unspecified)	?	.	.	22µM	/	.	/	/	/	Pol kappa inh-2=?;Pol eta inh-2=?
Cc1c(N=Nc2ccc(O)cc2)c(=O)n(-c2ccccc2)n1C	.	.	?	.	.	.	/	/	/
O=C(O)c1ccc(S(=O)(=O)Nc2ccc(O)c(Sc3nc4ccccc4s3)c2)cc1	15.8µM	?	?	35.5µM	22.4µM	.	?	?	.	Pol eta inh-2=?
CC(=O)Nc1ccc(NC(=O)c2ccc(NS(=O)(=O)c3cc(C(C)(C)C)cc(C)c3C)cc2)cc1	.	.	.	.	.	.	/	/	/
CC1CCCN(S(=O)(=O)c2ccc(NC(=O)C3CC(=O)N(C(C)(C)C)C3)cc2)C1 (stereo unspecified)	.	.	.	.	/	.	/	/	/
COc1ccccc1NS(=O)(=O)c1ccc(O)c(NC(=S)NCC2CCCO2)c1 (stereo unspecified)	.	.	?	.	.	.	.	.	.
CC(C)(C)n1nc2c(c1NC(=O)Cc1ccc(F)cc1)CS(=O)(=O)C2	.	.	.	.	.	.	/	/	/
Cc1ccc(-c2cc(C(=O)N/N=C/c3ccccc3O)n[nH]2)o1	.	.	.	.	.	.	/	/	/
COc1ccc(-c2cc(C(=O)Oc3ccccc3)c3cc(C)ccc3n2)cc1	.	.	.	.	.	/	/	/	/
COc1ccc(NS(=O)(=O)c2cc(N)ccc2N2CCCC2)cc1	.	.	?	.	/	.	.	?	.
